Records with an inconclusive call do not appear. A number with no mark means an inactive call. The source made the active and inactive calls. Calls follow the shape of the dose curve; as a rule, active = well fitted cell-killing curve with a large enough effect; inconclusive = small, poorly fitted or top-dose-only effect; inactive = flat fitted curve, though single readings scatter.
Assay: Cell Viability - LYMP2-018 (AID 985);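 also: compound exposure lasted 24 hr at 37 °C; nearly all actives have a fitted effect of over 50% in size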
Details: LYMP2-018 lymphoblastoid cells, viability (qHTS); series mostly up to 92.2 µM; activity change, negative = cytotoxicity: at the top concentration
Description: NIH Chemical Genomics Center [NCGC]
NIH Molecular Libraries Screening Centers Network [MLSCN]
National Institutes of Environmental Health Sciences [NIEHS]
National Toxicology Program [NTP]
We have developed a 1536-well cell-based assay for quantitative high throughput screening (qHTS) against a number of cell lines to determine in vitro cytotoxicity of small molecules. This particular assay uses a human lymphoblastoid cell line (LYMP2-018) purchased from Coriell Institute for Medical Research.
NCGC Assay Protocol Summary:
The CellTiter-Glo luminescent cell viability assay (Promega) is a homogeneous method to measure the number of viable cells in culture. The end point readout of this assay is based on quantitation of intracellular ATP, an indicator of metabolic activity, using the luciferase reaction. Luciferase catalyzes the oxidation of beetle Luciferin to oxyluciferin and light in the presence of ATP. The luminescent signal is proportional to amount of ATP present.
Using the CellTiter-Glo luminescent cell viability assay, the amount of cellular ATP was measured in the lymphoblastoid cell line with complete culture medium following compound treatment for 24 hours. The assay was performed in opaque white Kalypsys 1536-well plates. In the screen, tetraoctylammonium bromide was used as positive control. Library compounds were measured for their ability to cause acute toxicity in the cell line, as reflected by a decrease in intracellular ATP levels, in a concentration-dependent manner. […] AC50 values were determined from concentration-response data modeled with the standard Hill equation.
qHTS protocol for CellTiter Glo lymphoblastoid cellular assay
[Step] [Parameter] [Value] [Description]
1. Reagent; 5 uL; 2500 lymphoblastoid cells/well
2. Time; 5 hr; 37 C incubation
4. Controls; 23 nL; Tetraoctylammonium bromide 6.4pM to 92 uM
5. Time; 24 hr; 37 C incubation
6. Reagent; 5 uL; CellTiter Glo reagent
7. Time; 30 min; Room Temperature
8. Detection; Luminescence; Viewlux plate reader
Keywords: cell viability, cytotoxicity, lymphoblastoid cell line, luminescence, NTPHTS, NTPHTS_NCGC, NIEHS, DSSTox, MLSMR, MLSCN, NIH Roadmap, qHTS, NCGC

Structure (SMILES)	activity change, negative = cytotoxicity	Potency
CCOP(=S)(OCC)SCSC(C)(C)C	-1.17%	–
C=CC(=C)C	2.48%	–
CCC[CH2][Sn]([Cl])([Cl])[Cl]	-10.3%	–
OCC(Br)CBr (stereo not given)	-3.94%	–
CCCOC(=O)c1ccccc1C(=O)OCCC	-9.78%	–
c1ccc(OP(Oc2ccccc2)Oc2ccccc2)cc1	-1.94%	–
Clc1nc(Cl)nc(Cl)n1	-9.5%	–
CCN(CC)c1ccccc1	5.81%	–
C=CCc1ccc(OC)cc1	0.11%	–
C1CCC2CCCCC2C1 (stereo not given)	-6.06%	–
CN=C=S	-6.04%	–
Cc1cccc(C#N)c1	-8.83%	–
C[C@]12CC[C@H]3[C@@H](CCC4=CC(=O)CC[C@@]43C)[C@@H]1CC[C@@H]2O	-1.04%	–
CCSC(=O)Cl	-3.2%	–
O=C(Cl)C(Cl)(Cl)Cl	-5.54%	–
Cc1ccccc1N	–	inactive
CCCSC(=O)Cl	3.42%	–
C=CCOC(C)=O	-3.61%	–
ClC(Cl)=C(Cl)Cl	–	inactive
Cc1ccc([N+](=O)[O-])cc1C	8.5%	–

Structure (SMILES)	activity change, negative = cytotoxicity	Potency
O=[N+]([O-])c1cccc2ccccc12	0.626%	–
C=CCc1ccc2c(c1)OCO2	-5.2%	–
CCCC(=O)Cl	-1.88%	–
ClCBr	-28.8%	–
c1ccc(-c2ccccc2)cc1	-7.17%	–
c1nc[nH]n1	-15.8%	–
COc1ccc(C=O)cc1OC	-0.392%	–
CC(Cl)Cl	-9.28%	–
ClC(Cl)(Cl)c1ccccc1	–	inactive
COC(=O)NC(=S)Nc1ccccc1NC(=S)NC(=O)OC	-10.4%	–
NC(=S)Nc1ccccc1	–	inactive
BrCCBr	-7.76%	–
C=CC1CC=CCC1 (stereo not given)	-0.233%	–
C=C(C)C(=O)OCC1CO1 (stereo not given)	-13.3%	–
Brc1ccccc1	-6.69%	–
Nc1ccc(Br)cc1	4.81%	–
Clc1ccc2ccccc2c1	-14.9%	–
COP(=S)(OC)Oc1ccc([N+](=O)[O-])cc1	-8.05%	–
O=C=NC1CCCCC1	–	inactive
O=S1OCC2C(CO1)C1(Cl)C(Cl)=C(Cl)C2(Cl)C1(Cl)Cl (stereo not given)	-31.1%	–
